# Unmarked numbers belong to inactive results.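 The calls were made as follows: active = viability at or below 10% of carrier control in both of two separate runs; inconclusive = viability at or below 10% in only one of the two runs; inactive = the rest.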
# Test: SK-BR-3 cell growth inhibitors, pilot screen, 24 h, human (AID 572);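 also: compound exposure lasted between 18 and 24 h rather than exactly 24 h; 100% = carrier-treated control wells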
# Conditions: SK-BR-3 viability, CellTiter-Glo luminescence, at 10 µM, stronger effect = lower value
row,Compound,viability [%]
1,CC(CCc1ccccc1)NC(=O)C1CCCN(c2nnc(-n3cccc3)s2)C1 (centres undefined),89.5
2,O=C(c1cc(C2CC2)on1)N1CCN(C(c2ccccc2)c2ccccc2)CC1,84.5
3,O=C(C1COc2ccccc2O1)N1CCCC1 (centres undefined),80
4,CCCCOC(=O)Nc1nc2ccc(OC)cc2s1,94
5,CCn1cc(C(=O)NCC2CCCO2)c(=O)c2cc(S(=O)(=O)N(C)C3CCCCC3)ccc21 (centres undefined),83.5
6,CCCNC(=O)CS(=O)(=O)Cc1nc(-c2cccc(OC)c2)oc1C,86
7,CC(=O)C1=C(N2CCCCC2)CCC1=O,86
8,CCOC(=O)C1CCN(Cc2ccc(F)c(Br)c2)CC1,122
9,Cc1ccc(N(C(=O)c2ccncc2)C2C=CS(=O)(=O)C2)cc1 (centres undefined),108
10,COc1ccc(CCNC(=O)C2(C)CCC(=O)N2Cc2ccc3c(c2)OCO3)cc1OC (centres undefined),77.5
11,COc1ccc(C2c3c(oc4ccccc4c3=O)C(=O)N2c2ccc(C)cn2)cc1OC (centres undefined),83
12,CCn1cc(C(=O)NCCCOC)c(=O)c2cc(S(=O)(=O)N(C)C)ccc21,92
13,Cc1cc(C)nc(/N=C2\NC(=O)CC(C(=O)O)N2c2ccc(Cl)cc2)n1 (centres undefined),106
14,O=C(O)c1ccccc1S(=O)(=O)NCC(O)COc1ccc(Br)cc1 (centres undefined),102
15,COC(=O)Cn1c(=NC(=O)CSCC(=O)Nc2cc(C)on2)sc2ccccc21,89
16,COc1ccc(S(=O)(=O)N(CC(=O)N2CCN(c3ccccc3OC)CC2)c2ccccc2)cc1,74
17,CCOc1ccccc1NC(=O)CC1Nc2cc(C)c(C)cc2NC1=O (centres undefined),80.5
18,COc1ccc(N2Cc3ccccc3C2)cc1Cl,118
19,CCOC(=O)C(CC)n1nc(C)n2c(cc3sccc32)c1=O (centres undefined),114
20,CCOC(=O)C(CC)(CCC(=O)O)c1csc(N)n1 (centres undefined),99

row,Compound,viability [%]
1,CCOc1ccc(NC(=O)CN2C(=O)C3CCCN3C2=O)cc1 (centres undefined),85
2,CCOC(=O)N1CCN(C(=O)COc2ccc(S(=O)(=O)NC(C)C)cc2)CC1,96
3,O=C(NC1CCCc2ccccc21)c1ccc(CNc2c(N3CCOCC3)c(=O)c2=O)cc1 (centres undefined),86.5
4,CNC(=O)c1ccsc1NC(=O)c1ccccc1,88.5
5,N#Cc1cc2c(nc1SCC(=O)N1CCCCC1)CCCC2,85
6,COc1ccc(N2CCN(c3oc(COc4ccccc4Cl)nc3C#N)CC2)cc1,109
7,COc1ccccc1S(=O)(=O)Cc1ccc(C(=O)N2CCN(c3ccc(C)cc3)C(C)C2)o1 (centres undefined),82.5
8,CCOC(=O)N1CCC(c2cc(=O)n3[nH]c(C)c(-c4ccc(F)cc4)c3n2)CC1,67
9,O=C1CCCC2=C1C(c1cccc(Br)c1)n1nc(-c3ccco3)nc1N2 (centres undefined),95.5
10,CCc1ccccc1NC(=O)c1cnc2n(c1=O)CCS2,90.5
11,CC(CCc1ccco1)NC(=O)Cn1ncc2c1-c1ccccc1OC2 (centres undefined),93
12,COc1cccc(NC(=O)C2CCCN(S(=O)(=O)c3cccc4cccnc34)C2)c1 (centres undefined),106
13,COc1ccc(C(=O)Nc2nncs2)c(OC)c1,95.5
14,CNC(=O)c1ccccc1NC(=O)c1c(O)c2c([nH]c1=O)CCCC2,112
15,Cc1occc1C(=O)N1CCN(Cc2ccccc2)CC1,85.5
16,CN(C)CCCN1C(=O)CSC1c1ccccc1 (centres undefined),100
17,CCc1ccc(N(CC(=O)NC2CCCC2)S(=O)(=O)c2c(C)noc2C)cc1,102
18,CSc1cccc(NC(=O)C2CCN(S(=O)(=O)c3ccc(F)cc3)CC2)c1,77.5
19,O=C(CSc1nnc(Cn2c(=O)sc3ccccc32)n1-c1ccccc1)Nc1nccs1,97

# — PubChem BioAssay
